Luciferase inh: Firefly luciferase inhibition profiling of diverse chemical library using quantitative high-throughput screening. hit rate 2.5% among 76,000. Luciferin 4-monooxygenase (Photinus pyralis), P08659. Potency, µM (titrated, usually from 115 µM), hits mostly inhibitors. purified P. pyralis luciferase, luminescence, biochemical. AID 1347043, 2019; active means well fitted curve in the direction sought with a large enough effect; inconclusive means small, poorly fitted or top-dose-only effect, or another doubt; inactive means no such curve, though single readings can be large; an effect the other way counts as inactive or inconclusive; further: nearly all actives have a fitted effect of over 65% in size
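Biochemical qHTS: compound (6-point titration) added to 10uM D-luciferin plus 10uM ATP in Tris acetate pH 7.5 buffer with Mg, Tween-20 and BSA, then purified enzyme at 10nM; light output imaged.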
HEK293 tox: Cytotoxic Profiling in HEK 293 Cell Line of Diverse Libraries Using Quantitative High-Throughput Screening; hit rate 6.6% among 94,000; HEK 293 viability, ATP luminescence (CellTiter-Glo), 48-72 h; Potency, µM (series often up to 115 µM), hits mostly inhibitors; active means well fitted curve in the direction sought with a large enough effect; inconclusive means small, poorly fitted or top-dose-only effect, or another doubt; inactive means no such curve, though single readings can be large; an effect the other way counts as inactive or inconclusive; further: nearly all actives have a fitted effect of over 60% in size
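qHTS cytotoxicity; HEK 293, 250 cells/well; compound pinned; 48 or 72 hr, 37 degree Celsius, 5% CO2, 95% humidity; CellTiter-Glo, 10 min RT; luminescence (ATP).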
NIH3T3 tox: Cytotoxic Profiling in NIH 3T3 Cell Line of Diverse Libraries Using Quantitative High-Throughput Screening | NIH 3T3 viability, CellTiter-Glo ATP luminescence, 48-72 h | hit rate 4.3% among 94,000 | AID 1345082, 2018 | Potency, µM (highest dose often 96.7 µM), actives largely listed as inhibitors; active means well fitted curve in the direction sought with a large enough effect; inconclusive means small, poorly fitted or top-dose-only effect, or another doubt; inactive means no such curve, though single readings can be large; an effect the other way counts as inactive or inconclusive; further: nearly all actives have a fitted effect of over 55% in size
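Luminescent ATP readout (CellTiter-Glo, 10 min RT) after 48 or 72 hr compound exposure of NIH 3T3 cells seeded at 400 cells/well in 1536-well format; quantitative HTS.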
hNpr1 antagonist: Natriuretic polypeptide receptor (hNpr1) antagonism - Primary qHTS; Atrial natriuretic peptide receptor 1 (Homo sapiens), P16066; HEK293 hNpr1 GloSensor cGMP, ANP-stimulated luminescence; Potency, µM (highest dose often 46.3 µM), actives largely listed as inhibitors; hit rate 1.6% among 76,000; further: nearly all actives have a fitted effect of over 60% in size
Target sequence (P16066 whole entry, looked up): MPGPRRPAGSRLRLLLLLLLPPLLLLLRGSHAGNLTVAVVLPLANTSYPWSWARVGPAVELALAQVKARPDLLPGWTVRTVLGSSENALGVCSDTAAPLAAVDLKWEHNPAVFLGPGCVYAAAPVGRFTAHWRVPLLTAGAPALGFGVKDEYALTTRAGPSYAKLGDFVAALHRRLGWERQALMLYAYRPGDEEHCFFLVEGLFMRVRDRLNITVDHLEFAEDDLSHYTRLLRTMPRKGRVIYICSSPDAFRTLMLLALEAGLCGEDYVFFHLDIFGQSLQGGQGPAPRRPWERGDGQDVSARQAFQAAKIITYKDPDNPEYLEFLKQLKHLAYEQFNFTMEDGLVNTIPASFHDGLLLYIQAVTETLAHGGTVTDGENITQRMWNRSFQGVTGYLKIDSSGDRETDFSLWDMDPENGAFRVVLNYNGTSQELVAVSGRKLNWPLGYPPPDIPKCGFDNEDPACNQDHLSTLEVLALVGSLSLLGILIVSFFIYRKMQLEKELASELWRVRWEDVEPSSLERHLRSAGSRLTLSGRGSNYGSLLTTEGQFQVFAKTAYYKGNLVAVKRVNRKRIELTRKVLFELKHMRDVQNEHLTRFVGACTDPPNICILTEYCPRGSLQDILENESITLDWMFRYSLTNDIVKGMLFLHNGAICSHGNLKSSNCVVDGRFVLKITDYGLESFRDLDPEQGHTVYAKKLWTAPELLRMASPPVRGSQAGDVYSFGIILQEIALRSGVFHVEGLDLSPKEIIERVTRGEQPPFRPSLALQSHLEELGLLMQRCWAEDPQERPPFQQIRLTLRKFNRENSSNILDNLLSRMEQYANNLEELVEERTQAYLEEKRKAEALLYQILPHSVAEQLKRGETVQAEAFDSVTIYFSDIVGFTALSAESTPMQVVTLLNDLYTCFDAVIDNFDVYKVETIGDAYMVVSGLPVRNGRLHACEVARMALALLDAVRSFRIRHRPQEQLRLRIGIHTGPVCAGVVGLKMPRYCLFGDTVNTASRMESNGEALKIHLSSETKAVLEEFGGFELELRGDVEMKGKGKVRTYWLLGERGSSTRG
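Compound pre-incubated 30 min at room temperature on GloSensor-loaded HEK293 cells stably carrying hNpr1 and the pGS-40F cGMP biosensor. Stimulation uses hNppA at 0.1 nM final; luminescence is taken at baseline and 20 min post-agonist.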
Npr1 antag conf: Natriuretic polypeptide receptor (hNpr1) antagonism - Confirmation | shares compounds with hNpr1 antagonist | Potency, µM (top dose mostly 57.6 µM), usual class: inhibitors | HEK293 hNpr1 cGMP GloSensor luminescence, ANP-stimulated | hit rate 76% among 1,400 | AID 1347044, 2019; further: nearly all actives have a fitted effect of over 70% in size
NPR2 antag: Natriuretic polypeptide receptor (hNpr2) antagonism - Subtype selectivity assay. shares compounds with hNpr1 antagonist. HEK293 hNpr2 GloSensor cGMP luminescence, CNP-stimulated. Potency, µM (top dose mostly 57.6 µM), most hits filed as inhibitors. hit rate 67% among 1,400. AID 1347046, 2019; further: nearly all actives have a fitted effect of over 70% in size
FLuc counter: Natriuretic polypeptide receptor (hNpr1) antagonism - Confirmation firefly luciferase (FLuc) inhibition counterscreen | shares compounds with hNpr1 antagonist | purified FLuc enzyme, luminescence, Km substrate | Potency, µM (highest dose often 57.6 µM), most hits filed as inhibitors | hit rate 0.7% among 1,400 | AID 1347047, 2019; active means well fitted curve in the direction sought with a large enough effect; inconclusive means small, poorly fitted or top-dose-only effect, or another doubt; inactive means no such curve, though single readings can be large; an effect the other way counts as inactive or inconclusive
GloSensor cGMP: Natriuretic polypeptide receptor (hNpr1) antagonism - Counterscreen GloSensor control cell line | shares compounds with hNpr1 antagonist | Potency, µM (doses to about 57.6 µM), actives largely listed as inhibitors | HEK293 GloSensor cGMP, SNP-stimulated, luminescence | AID 1347051, 2019 | hit rate 69% among 1,400; further: nearly all actives have a fitted effect of over 70% in size
Numbers stand for hits; 0 = inactive; ? = inconclusive; - = no result given. In the library only some 11% were active in any assay of this set; here they are far more common. Unless noted, the call rests on the fitted dose curve.

SMILES | Luciferase inh | HEK293 tox | NIH3T3 tox | hNpr1 antagonist | Npr1 antag conf | NPR2 antag | FLuc counter | GloSensor cGMP
COc1ccc(-c2nnc(C[C@@H]3C[C@@H](C(C)C)[C@H](CNC(=O)c4ccc(F)cc4)C=C3C)o2)cc1 | 0 | ? | ? | ? | ? | 0 | 0 | ?
CN(C)CCNC(=O)c1nc2nc(-c3ccccc3)c(-c3ccc(O)c(F)c3)cc2n1C | 0 | 71µM | 45µM | 22µM | 35µM | 20µM | 0 | 0
CCn1nccc1C(=O)N1CCC(CCOc2ccc(F)cc2)C1 (stereo unspecified) | 0 | 35µM | ? | 13µM | 22µM | 24µM | 0 | 24µM
COc1ccc([S+](=O)([O-])N2CCC3(CC2)OCCN(c2ccc(F)cc2)C3=O)cc1 | 0 | ? | ? | ? | 31µM | ? | 0 | 31µM
O=C(c1ccccc1)N1CCN(C(=O)c2nc3cccnc3n(C3CCCC3)c2=O)CC1 | - | 0 | 0 | - | - | - | - | -
COc1ccc(C(=O)N2CCC(Cc3nc(-c4ccccc4)no3)CC2)cc1F | 0 | ? | ? | 3.2µM | 3.1µM | 3.1µM | 0 | 3.1µM
COc1cccc(C(=O)N2CCN(c3cc(-c4ccc(Cl)cc4)[nH]n3)CC2)c1OC | 0 | ? | ? | 11µM | 22µM | 22µM | 0 | 17µM
O=C(Nc1ccccc1)N1CCCC(c2nc(C3CCOCC3)no2)C1 (stereo unspecified) | 0 | 0 | 0 | 0 | - | - | - | -
CC1=C[C@@H](CN(C)Cc2cccnc2)[C@H](C(C)C)C[C@H]1Cc1nnc(-c2ccc([N+](=O)[O-])cc2)o1 | 0 | 22µM | 16µM | 20µM | 15µM | 17µM | 0 | 12µM
COc1nccc(N2CCC(CC(=O)NCc3ccccc3F)CC2)n1 | 0 | ? | ? | ? | ? | ? | 0 | ?
Cc1ccc2c(c1)nc1n2[C@@H](CNCc2ccccc2)COC1 | 0 | ? | 112µM | ? | 35µM | ? | 0 | ?
COc1ccc(CNC(=O)C2CCCN2C(=O)c2cccc(-c3cccnc3)c2)cc1 (stereo unspecified) | - | 0 | ? | - | - | - | - | -
Cc1ccc(S(=O)(=O)N2CCCC(CCC(=O)N3CCCCC3)C2)cc1 (stereo unspecified) | 0 | ? | ? | 13µM | ? | ? | 0 | ?
CCOc1ccccc1N1CCN(c2ncncc2-c2nc(-c3ccccc3)no2)CC1 | 0 | ? | ? | 0 | - | - | - | -
CNC(=O)c1cc(C2CC2)nc2onc(C3CCCN(C(=O)c4ccccc4F)C3)c12 (stereo unspecified) | - | ? | 0 | - | - | - | - | -
COCCN1C(=O)CO[C@H]2CN(CCCc3ccccc3)C[C@H]21 | 0 | ? | ? | 14µM | 16µM | 20µM | 0 | 13µM
COc1ccc(CN[C@@H]2C=C[C@@H](c3c(C)nn(-c4cccc(Br)c4)c3C)C2)cc1 | 0 | ? | ? | 0 | - | - | - | -
COc1ccc(-c2nnc(C[C@@H]3C[C@@H](C(C)C)[C@H](CNCc4cccnc4)C=C3C)o2)cc1 | 0 | ? | ? | 0 | - | - | - | -
CN(Cc1ccnc2ccccc12)C(=O)c1cn(Cc2ccc(Cl)cc2)nn1 | 0 | 35.5µM | ? | 10µM | 13.7µM | 17.2µM | 0 | 12.2µM
CC(C)CCN1CCCCCCNC(=O)[C@@H]2CCC[C@@H]21 | 0 | ? | 0 | 0 | - | - | - | -
CN(C(=O)c1ccc2c(c1)NC(C)(COc1cccnc1)CO2)c1ccccc1 (stereo unspecified) | 0 | ? | 0 | 3.16µM | 3.53µM | 4.98µM | 0 | 3.14µM
O=C(NCc1ccc(Cl)cc1)C1CCN(c2cc(C(F)(F)F)ncn2)CC1 | 0 | ? | ? | 11µM | 19µM | 19µM | 0 | 15µM
CCC(C)NC(=O)N1CC(Oc2ccc(-c3nc(-c4ccccc4)no3)cc2)C1 (stereo unspecified) | 0 | 0 | ? | 1.3µM | 1.9µM | 3.1µM | 0 | 2.2µM
CN(Cc1ccc(N2CCNC2=O)cc1)CC1CCCN(CCc2ccc(F)cc2)C1 (stereo unspecified) | 0 | ? | ? | 0 | - | - | - | -
CN1C[C@@H](NS(=O)(=O)Cc2ccccc2)C[C@H]1c1nc(-c2ccccc2)no1 | 0 | ? | ? | 0 | - | - | - | -
SMILES | Luciferase inh | HEK293 tox | NIH3T3 tox | hNpr1 antagonist | Npr1 antag conf | NPR2 antag | FLuc counter | GloSensor cGMP
O=C(c1ccc(Cn2ccnc2)o1)N1CCC2(CC1)NCCc1c2[nH]c2ccccc12 | 0 | ? | ? | 0 | - | - | - | -
Cc1nc2c(c(-c3ccc(Cl)cc3)n1)CCN(C(=O)c1ccc(C(F)(F)F)cc1)CC2 | 0 | ? | ? | 0 | - | - | - | -
O=C(C1CCC1)N1CCC(n2cc(-c3nc(-c4ccccc4)no3)nn2)CC1 | 0 | ? | ? | ? | 24µM | 24µM | 0 | 22µM
COCCN1C[C@H]2CN(Cc3cccc(OC)c3)CCN2C1=O | 0 | 0 | 0 | 0 | - | - | - | -
Cc1ccccc1Oc1c(CCC(=O)NCC2CC2)c(C)nn1-c1ccc(F)cc1 | 0 | ? | 25µM | ? | ? | ? | 0 | ?
O=C(NCc1ccc2c(c1)OCO2)c1ccc(-c2ccc(N3CCSCC3)nc2)cc1 | ? | ? | ? | 0 | - | - | - | -
O=C(NCCc1cccnc1)c1cc2n(n1)CC(c1ccc(Br)cc1)OC2 (stereo unspecified) | 0 | 40µM | ? | 11µM | 19µM | 19µM | 0 | 12µM
Fc1ccc(C2Cn3nnc(-c4nc(-c5ccccc5)no4)c3CO2)cc1 (stereo unspecified) | 0 | 0 | 0 | 0 | - | - | - | -
O=C(Cc1c[nH]c2ncc(-c3ccccc3Oc3ccccc3)cc12)NCc1cccnc1 | 0 | ? | ? | 28µM | 22µM | 22µM | 0 | 20µM
O=C(O)[C@H]1C[C@]2(CCCCNC2=O)N(C(=O)c2ccccc2)[C@H]1c1ccccc1 | - | 0 | ? | - | - | - | - | -
COc1ccccc1C(=O)NC1CCN(c2cc(C(F)(F)F)nc(C)n2)CC1 | 0 | ? | ? | ? | ? | 0 | 0 | ?
CC1=C[C@@H](CNC(=O)c2ccccn2)[C@H](C(C)C)C[C@H]1Cc1nnc(-c2ccncc2)o1 | 0 | 22µM | ? | 14µM | 18µM | 22µM | 0 | 18µM
Cc1cn2c(=O)cc(CN3CC[C@@](C)(O)[C@@H](O)C3)nc2s1 | 0 | 0 | 0 | 0 | - | - | - | -
CCOC(=O)c1cn(C2CN(C(=O)Cc3cccc(Cl)c3)C2)nn1 | 0 | 0 | 0 | 0 | - | - | - | -
O=C(Cc1ccc(F)cc1)N1CCN(C(=O)c2cccc(-c3ccccn3)c2)CC1 | - | ? | 0 | - | - | - | - | -
COC(=O)c1ccc(NC(=O)N2CC(Oc3cccc(-c4nc(C)no4)c3)C2)cc1 | 0 | ? | ? | 12.6µM | 24.3µM | 24.3µM | 0 | 24.3µM
Cn1nccc1C(=O)N1CCCN(CCc2ccccc2)c2ccccc21 | 0 | ? | ? | ? | 19µM | 14µM | 0 | 0
